Laboratory results as given in PubChem BioAssay AID1159580 (chemical genetic matrix, 2015).
The campaign covered roughly 5,500 compounds. About 2,000 (36%) were called active. Not shown: some 18% with an inconclusive outcome. Rule as the data show it: active = normalized growth mostly below about 0.91 (no sharp cut-off); inconclusive = no clear call, values can overlap the other calls; inactive = mostly above about 0.92. Some of the results follow.

Assay: chemical genetic growth profiling, strain panel (AID 1159580);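 also: tested at 20 µM; growth read once vehicle control cultures reached saturation at 30 °C; 1 = growth at the plate median or of vehicle wells; lower values mean less growth of the strain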
Details: S. cerevisiae deletion strains, growth OD

Measured: normalized growth

OCC(O)Cc1ccc2c(c1)OCO2 (stereo not drawn)
inactive: locus YAL013W, strain DEP1, active compounds read low 1.02 | locus YAL021C, strain ccr4, active compounds read low 1.02 | locus YAL026C, strain drs2, active compounds read low 0.985 | locus YAL030W, strain snc1, active compounds read low 1 | locus YBL061C, strain skt5, active compounds read low 0.997 | locus YBR009C, strain hhf1, active compounds read low 1.01 | locus YBR021W, strain FUR4, active compounds read low 1.02 | locus YBR023C, strain chs3, active compounds read low 1.01 | locus YBR171W, strain sec66, active compounds read low 1.01 | locus YBR229C, strain ROT2, active compounds read low 1.01 | locus YBR231C, strain swc5, active compounds read low 0.992 | locus YBR279W, strain paf1, active compounds read low 1 | locus YCL011C, strain gbp2, active compounds read low 1 | locus YCL016C, strain dcc1, active compounds read low 1 | locus YCL029C, strain bik1, active compounds read low 0.997 | locus YCL069W, strain vba3, active compounds read low 0.981 | locus YCR088W, strain abp1, active compounds read low 0.993 | locus YDL005C, strain med2, active compounds read low 0.999 | locus YDL035C, strain GPR1, active compounds read low 1.02 | locus YDL040C, strain nat1, active compounds read low 0.998 | locus YDL074C, strain BRE1, active compounds read low 1.05 | locus YDL101C, strain DUN1, active compounds read low 1.02 | locus YDL134C, strain PPH21, active compounds read low 1.01 | locus YDL185W, strain tfp1, active compounds read low 0.999 | locus YDL192W, strain arf1, active compounds read low 0.999 | locus YDR001C, strain nth1, active compounds read low 0.997 | locus YDR069C, strain doa4, active compounds read low 0.979 | locus YDR101C, strain arx1, active compounds read low 0.989 | locus YDR137W, strain rgp1, active compounds read low 0.993 | locus YDR150W, strain NUM1, active compounds read low 1.02 | locus YDR159W, strain sac3, active compounds read low 0.971 | locus YDR162C, strain NBP2, active compounds read low 1.03 | locus YDR195W, strain ref2 0.966 | locus YDR297W, strain sur2, active compounds read low 1.01 | locus YDR318W, strain mcm21, active compounds read low 0.991 | locus YDR334W, strain swr1, active compounds read low 1 | locus YDR335W, strain msn5, active compounds read low 0.996 | locus YDR388W, active compounds read low 1 | locus YDR392W, strain spt3, active compounds read low 1.02 | locus YDR502C, strain sam2, active compounds read low 1 | locus YEL003W, strain gim4, active compounds read low 1.01 | locus YEL037C, strain rad23, active compounds read low 1.01 | locus YEL061C, strain CIN8 (second series), active compounds read low 1 | locus YEL061C, strain CIN8, active compounds read low 1.01 | locus YER015W, strain faa2, active compounds read low 1 | locus YER016W, strain bim1, active compounds read low 1 | locus YER110C, active compounds read low 0.996 | locus YER111C, strain swi4, active compounds read low 0.997 | locus YER155C, strain BEM2 (second series), active compounds read low 0.993 | locus YER155C, strain BEM2, active compounds read low 1.01 | locus YER167W, strain BCK2, active compounds read low 1.01 | locus YFR010W, strain ubp6, active compounds read low 1.01 | locus YGL078C, strain dbp3, active compounds read low 1 | locus YGL086W, strain mad1, active compounds read low 0.993 | locus YGL167C, strain pmr1, active compounds read low 1 | locus YGL173C, strain kem1, active compounds read low 0.991 | locus YGL227W, strain vid30, active compounds read low 0.985 | locus YGL240W, strain doc1, active compounds read low 0.984 | locus YGL248W, strain PDE1, active compounds read low 1.01 | locus YGL253W, strain hxk2, active compounds read low 1 | locus YGR078C, strain PAC10, active compounds read low 1.02 | locus YGR135W, strain pre9, active compounds read low 1.01 | locus YGR229C, strain SMI1, active compounds read low 1.02 | locus YGR252W, strain gcn5, active compounds read low 1 | locus YHR013C, strain ard1, active compounds read low 1.01 | locus YHR027C, strain rpn1, active compounds read low 1 | locus YHR030C, strain SLT2, active compounds read low 1.01 | locus YHR079C, strain IRE1 (second series), active compounds read low 0.991 | locus YHR094C, strain hxt1, active compounds read low 0.999 | locus YHR129C, strain ARP1, active compounds read low 1.01 | locus YHR142W, strain chs7, active compounds read low 1.01 | locus YHR200W, strain rpn10, active compounds read low 1 | locus YIL066C, strain RNR3, active compounds read low 1.02 | locus YIL073C, strain SPO22, active compounds read low 1.04 | locus YIL125W, strain kgd1, active compounds read low 1.02 | locus YIR030C, strain dcg1, active compounds read low 1 | locus YJL092W, strain hpr5, active compounds read low 0.998 | locus YJL095W, strain BCK1 (second series), active compounds read low 1 | locus YJL095W, strain BCK1, active compounds read low 1.04 | locus YJL115W, strain asf1, active compounds read low 1 | locus YJL129C, strain trk1, active compounds read low 0.989 | locus YJL134W, strain LCB3, active compounds read low 1.01 | locus YJL154C, strain vps35, active compounds read low 1 | locus YJL164C, strain tpk1, active compounds read low 1.01 | locus YJL166W, strain qcr8, active compounds read low 1.02 | locus YJL168C, strain set2, active compounds read low 0.994 | locus YJL187C, strain SWE1 (second series), active compounds read low 1.03 | locus YJL187C, strain SWE1, active compounds read low 0.982
